Laboratory results from article PMC5540273 (PLoS ONE, 2017).

Legend:
DRAK1 = system: T1, DRAK1
T1 construct: gene STK17A

DRAK2 = system: T2, DRAK2
T2 construct: gene STK17B
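Further: kd values determined as follow-up on hits from a single-replicate KINOMEscan panel screen.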

Row | Structure (SMILES) | Kd (DRAK1) [nM] | Kd (DRAK2) [nM]
1 | O=C(O)COc1ncnc2cc(-c3ccc4[nH]ncc4c3)sc12 | 250 | 30
2 | CSc1ccc(-c2cc3ncnc(SCC(=O)O)c3s2)cc1 |  | 3.8
